An excerpt weighted towards active compounds, which were near 2.5% of everything screened.
Cruzain noTriton – qHTS Assay for Promiscuous and Specific Inhibitors of Cruzain (without detergent). AID 1476, 2009. 2.3% of 200,000 active. purified cruzain, Z-FR-AMC fluorescence, no detergent. Potency, µM, for inactives: max response, negative = inhibition, usual class: inhibitors. Cruzipain (Trypanosoma cruzi), P25779;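 also: plate controls were enzyme without inhibitor for no effect and buffer without enzyme for full effect; nearly all actives have a fitted effect of over 40% in size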
Target sequence (P25779 123-467 limits assumed): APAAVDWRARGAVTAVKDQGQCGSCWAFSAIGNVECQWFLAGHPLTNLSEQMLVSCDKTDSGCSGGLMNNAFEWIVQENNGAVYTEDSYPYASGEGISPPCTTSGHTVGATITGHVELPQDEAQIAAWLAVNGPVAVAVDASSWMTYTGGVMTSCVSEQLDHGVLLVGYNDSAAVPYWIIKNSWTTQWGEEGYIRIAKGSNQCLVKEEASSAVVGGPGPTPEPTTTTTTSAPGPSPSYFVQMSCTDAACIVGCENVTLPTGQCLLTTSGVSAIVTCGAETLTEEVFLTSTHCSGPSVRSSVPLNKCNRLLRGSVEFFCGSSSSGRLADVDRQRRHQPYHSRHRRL
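Purified cruzain at 1.5 nM, pre-incubated 15 min with compound at room temperature in 100 mM sodium acetate pH 5.5, 5 mM DTT, 0.00005% Triton X-100. Reaction started with 2 uM Z-FR-AMC; AMC fluorescence increase over 60 s gives rate.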
Cruzain inh Det – qHTS Assay for Promiscuous and Specific Inhibitors of Cruzain (with detergent); purified cruzain, Z-FR-AMC fluorescence, 0.01% Triton; Cruzipain (Trypanosoma cruzi), P25779; 0.43% of 200,000 active; AID 1478, 2009; Potency, µM, inactives show max response, negative = inhibition, most hits filed as inhibitors;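 also: plate controls were neutral wells for no effect and buffer without enzyme for full effect; nearly all actives have a fitted effect of over 40% in size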
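In this qHTS format, compounds are incubated with 1.5 nM cruzain for 15 min at room temperature before 2 uM Z-FR-AMC is added. Release of AMC is followed at 360/450 nm, and progress is taken as the 60 s fluorescence difference.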
* marks the source's active call; other numbers are inactive results; u = inconclusive. Calls follow the shape of the dose curve; as a rule, active = well fitted curve in the direction sought with a large enough effect; inconclusive = small, poorly fitted or top-dose-only effect, or another doubt; inactive = no such curve, though single readings can be large; an effect the other way counts as inactive or inconclusive. Potency is read from the fitted curve at half-maximal effect.

SMILES | Cruzain noTriton | Cruzain inh Det
COc1ccc(-c2nsc(NC(=O)c3cccc(OC)c3)n2)cc1 | -0.4% | -7.3%
COC(=O)c1c(NC(=O)C2c3ccccc3Oc3ccccc32)sc(C)c1C | 25.1µM* | 0.2%
CCOc1ccccc1NC(=O)c1cc2cc(C)ccc2n1C | -1.5% | -2.5%
COc1cccc(CNC(=O)CN2N=C(c3ccc(C)cc3)CCC2=O)c1 | 16.1% | 1.0%
CCN(CC)c1ccc(-c2nc(-c3ccco3)no2)cc1[N+](=O)[O-] | 15.8µM* | -3.6%
CC(C)C(=O)NCCc1nc2ccccc2n1CCCOc1ccc(Cl)cc1 | 22.3% | -1.7%
CCOC(=O)c1cccc(NC(=O)c2ccc3snnc3c2)c1 | 0.7% | -7.8%
CN[C@@H](c1ccncc1)[C@@H](NC)c1ccncc1 | 11.7% | 0.9%
Cc1ccc(-c2cn3c(n2)sc2cc(C(=O)NC4CCCCCC4)ccc23)c(C)c1 | 10µM* | -1.2%
CCOC(=O)CSc1ncnc2c1sc1nc(N3CCOCC3)c3c(c12)CCCC3 | -6.0% | -4.8%
CC(=O)NCCC(=O)Nc1sc2c(c1-c1nc3ccccc3[nH]1)CCCC2 | -13.4% | -8.8%
Cc1ccc(SCc2cc(=O)[nH]c(/N=C(\N)Nc3cccc4ccccc34)n2)cc1 | 31.6µM* | -0.5%
CCOC(=O)CC(=O)CSc1nc(N)c(C#N)c(-c2ccc(Cl)cc2)c1C#N | 31.6µM* | -1.9%
CCC1CCc2c(sc(NC(=O)C3c4ccccc4Oc4ccccc43)c2C(=O)OC)C1 (configuration not stated) | 3.98µM* | 0.6%
COc1ccc(-n2c(SCc3ccccc3F)nc3c([nH]c4ccccc43)c2=O)cc1OC | 23.9% | -3.6%
Cc1csc2nc(-c3cccc(NC(=O)C(C)C)c3)cn12 | -12.6% | 0.2%
C[C@@H](C1[C@@H](O)CC2C3C=CC4C[C@@H](O)CC[C@]4(C)[C@H]3CC[C@@]21C)[C@@H]1CCCCN1 (some centres not stated) | -5.4% | -2.3%
Cc1ccccc1-c1nccc(NCCN2CCOCC2)n1 | -1.2% | 0.3%
Nc1ccc(S(=O)(=O)NCCS(=O)(=O)O)cc1 | 8.6% | 5.7%
CCOc1ccc(CNC(=S)N/N=C/c2cccnc2)cc1 | -1.0% | -6.4%
N#Cc1ccc(C(=O)Nc2cc(S(=O)(=O)N3CCCC3)ccc2OCC(F)(F)F)cc1 | 7.7% | -1.3%
COc1cccc(Nc2nc(NCC3CCCO3)c3ccccc3n2)c1 (configuration not stated) | 12.6µM* | 14.1µM*
O=C(CNC(=O)c1ccccc1F)OCc1cc(=O)n2nc(C3CCCCC3)sc2n1 | -6.3% | -9.0%
Cc1cc(C)c2c(CC(=O)Nc3c(C(=O)Nc4ccc(Cl)cc4)oc4ccccc34)coc2c1 | -25.0% | -1.7%
N[C@@H](CCCCO)C(=O)O | 0.1% | -3.1%
SMILES | Cruzain noTriton | Cruzain inh Det
Cc1ccccc1NC(=O)Nc1nnc(N2CCCCCC2)s1 | 11.9% | -3.6%
O=C(N=Nc1c(O)n(Cc2ccccc2)c2ccccc12)c1cc2ccccc2cc1O | 7.94µM* | -7.9%
CN1CCN(c2ncc3nc(-c4cn(C)c5ccccc45)c(=O)n(-c4ccccc4)c3n2)CC1 | -17.5% | 2.6%
Nc1c(C(=O)NCCCc2ccccc2)c2nc3ccccc3nc2n1Cc1cccs1 | 6.31µM* | 5.8%
CSc1nc2c(c(=O)[nH]1)C(c1cccs1)C1=C(CCCC1=O)N2 (configuration not stated) | 2.7% | -1.0%
COc1cc(-c2noc(-c3ccc(N(C)C)c([N+](=O)[O-])c3)n2)cc(OC)c1OC | 25.1µM* | -6.7%
CCCCNc1ccc(-c2nc(-c3ccco3)no2)cc1[N+](=O)[O-] | u | -14.9%
Cc1cc(=O)[nH]c2nnc(SCC(N)=O)n12 | 13.4% | 0.3%
CC(C)(C)c1ccc(C2Sc3ccccc3NC3=C2C(=O)c2ccccc23)cc1 (configuration not stated) | 7.94µM* | -3.3%
O=C(Nc1cccc(Cl)c1)Nc1cccc(Cl)c1 | 1.8% | -11.2%
COc1cccc(NC(=O)CSc2nnc3[nH]c(=O)cc(-c4ccccc4)n23)c1 | -11.6% | -2.3%
Cc1ccc(NC(=O)Cn2cnc3sc(C(=O)O)c(C)c3c2=O)cc1Cl | 5.5% | 0.0063µM*
O=C(c1cnc(N2CCOCC2)c2ccccc12)N1CCN(c2ccc(F)cc2)CC1 | u | -4.6%
COc1ccc(C2=C(C)C(=O)N(Cc3ccc(C(=O)Nc4ccc(C)c(C)c4)cc3)S2(=O)=O)cc1 | 7.94µM* | -2.5%
Cc1c(O)c(CN2CCCCC2)cc2c3c(c(=O)oc12)CCC3 | u | -28.8%
CC1CCN(S(=O)(=O)c2ccc3c(c2)CCN3C(=O)Nc2ccccc2Br)CC1 | -10.5% | -3.0%
O=C(COC(=O)CNC(=O)c1ccc(Br)o1)Nc1ccc2c(c1)OCCO2 | 11.1% | -1.3%
Cc1ccc(NC(=O)c2ccc(-c3ccccc3)s2)cc1 | 12.6µM* | -5.7%
Cc1cc(C)nc(SCc2cc(=O)c(OC(=O)c3ccco3)co2)n1 | u | 25.1µM*
Cc1ccc(-c2ccc(=O)n(CC(=O)Nc3ccc(C(C)C)cc3)n2)cc1 | -5.3% | -11.6%
COc1cc2c(cc1O)C[C@H]1c3c(cc(OC)c(O)c3-2)CCN1C | 0.1% | -3.9%
O=C(NCc1ccco1)c1ccc2c(c1)N(Cc1ccc(F)cc1)C(=O)c1ccccc1S2=O (configuration not stated) | -14.6% | -6.4%
COc1ccccc1NC(=O)CN1C(=O)C2(SCC(=O)N2c2ccc(C)c(C)c2)c2ccccc21 (configuration not stated) | -20.5% | -2.3%
N#CCCn1c(=O)c(-c2ccc(Cl)cc2)nc2cnc(N3CCNCC3)nc21 | -12.7% | -16.7%
Cc1ccc(NCC(=O)N/N=C/c2cc3ccccc3nc2Cl)cc1 | 25.1µM* | -14.9%
SMILES | Cruzain noTriton | Cruzain inh Det
Cc1ccc(O)c(C2=Nc3ccccc3N=C(c3ccco3)C2)c1 | 17.1% | -0.3%
CCOC(=O)c1c(S(=O)(=O)N2CCCC(C(=O)N3CCN(c4cccc(C)c4C)CC3)C2)c(C)n(C)c1C (configuration not stated) | -0.4% | -0.1%
CCOc1ccccc1C(=O)NCc1ccc2c(c1)CCN2C(C)=O | 0.8% | 2.5%
COc1ccccc1C(=O)NCC(=O)OCc1ccc(Br)cc1 | -11.1% | -19.2%
O=C(NC(=S)Nc1ccc(N2CCOCC2)c(Cl)c1)c1sc2ccccc2c1Cl | u | -4.6%
COC(=O)c1sccc1NC(=O)/C=C\c1ccc(Cl)cc1Cl | 3.16µM* | 3.2%
O=[N+]([O-])c1cccc(/C([O-])=C(/C(=S)Nc2ccccc2)[n+]2ccccc2)c1 | 25.1µM* | -22.2%
COc1ccccc1NC(=O)Cn1c(=O)n(-c2ccc(C)cc2)c(=O)c2c1cnn2C | 6.1% | 0.2%
Cc1ccc(NC(=O)N(Cc2cccs2)Cc2cc3cc4c(cc3[nH]c2=O)OCO4)cc1 | u | 0.0%
CN(C)Cc1cc(Cl)c(O)c(CN(C)C)c1 | -1.3% | 3.8%
Cc1cc(C(=O)COC(=O)c2ccc(O)cc2)c(C)n1CC1COc2ccccc2O1 (configuration not stated) | 25.1µM* | -4.1%
CCOC(=O)/C=C/C(=O)OCC(=O)Nc1ccc(OC)c(Cl)c1 | 15.8µM* | 12.6µM*

Assay outcomes deposited in PubChem by National Center for Advancing Translational Sciences (NCATS).
